ChEMBL document CHEMBL2218924, “A broad activity screen in support of a chemogenomic map for kinase signalling research and drug discovery” (Biochem J, 2013)

Legend:
[1] = target: T1, cGMP-dependent protein kinase 1 (Homo sapiens) (UniProt Q13976); details: at 1 µM
T1 sequence (whole entry): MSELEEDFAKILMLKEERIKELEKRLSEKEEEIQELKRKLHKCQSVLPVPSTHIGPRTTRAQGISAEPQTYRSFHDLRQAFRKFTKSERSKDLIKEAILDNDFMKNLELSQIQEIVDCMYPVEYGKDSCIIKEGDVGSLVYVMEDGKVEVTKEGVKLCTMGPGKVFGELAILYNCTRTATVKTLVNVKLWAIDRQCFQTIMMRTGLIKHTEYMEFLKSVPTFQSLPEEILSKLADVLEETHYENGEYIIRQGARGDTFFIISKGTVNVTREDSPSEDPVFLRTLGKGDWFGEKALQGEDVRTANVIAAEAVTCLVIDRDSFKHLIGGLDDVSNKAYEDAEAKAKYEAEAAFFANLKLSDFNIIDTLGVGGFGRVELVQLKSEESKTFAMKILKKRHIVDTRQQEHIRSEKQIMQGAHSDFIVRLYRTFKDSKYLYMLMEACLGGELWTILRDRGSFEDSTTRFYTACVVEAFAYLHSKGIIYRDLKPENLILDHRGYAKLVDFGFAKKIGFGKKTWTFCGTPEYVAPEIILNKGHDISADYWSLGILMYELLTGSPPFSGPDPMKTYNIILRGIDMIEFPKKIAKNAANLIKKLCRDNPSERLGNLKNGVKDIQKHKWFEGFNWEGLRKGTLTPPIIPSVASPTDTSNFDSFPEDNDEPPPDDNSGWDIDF

[2] = target: T1, cGMP-dependent protein kinase 1 (Homo sapiens); details: at 10 µM
[3] = target: T1, cGMP-dependent protein kinase 1 (Homo sapiens); details: at 1 µM; remark: listed apart in the source
[4] = target: T1, cGMP-dependent protein kinase 1 (Homo sapiens); details: at 10 µM; remark: listed apart in the source
[5] = target: T2, MAP kinase-activated protein kinase 5 (Homo sapiens) (UniProt Q8IW41); details: at 1 µM
T2 sequence (whole entry): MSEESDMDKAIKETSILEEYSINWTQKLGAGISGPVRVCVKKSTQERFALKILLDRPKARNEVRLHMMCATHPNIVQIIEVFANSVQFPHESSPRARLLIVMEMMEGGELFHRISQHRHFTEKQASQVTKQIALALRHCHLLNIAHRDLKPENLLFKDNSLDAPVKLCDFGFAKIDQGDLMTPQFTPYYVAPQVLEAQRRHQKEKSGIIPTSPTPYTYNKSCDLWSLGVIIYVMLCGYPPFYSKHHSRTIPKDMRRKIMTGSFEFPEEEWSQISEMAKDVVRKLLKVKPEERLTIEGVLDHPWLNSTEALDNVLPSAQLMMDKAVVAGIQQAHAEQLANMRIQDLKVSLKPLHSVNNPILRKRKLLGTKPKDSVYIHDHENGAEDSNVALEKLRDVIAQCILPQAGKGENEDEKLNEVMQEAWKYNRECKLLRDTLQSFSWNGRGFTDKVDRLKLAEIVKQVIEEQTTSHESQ

[6] = target: T2, MAP kinase-activated protein kinase 5 (Homo sapiens); details: at 10 µM
[7] = target: Serine/threonine-protein kinase N2 (Homo sapiens) (UniProt Q16513); details: at 1 µM
[8] = target: Serine/threonine-protein kinase N2 (Homo sapiens) (UniProt Q16513); details: at 10 µM
[9] = target: Tyrosine-protein kinase FRK (Homo sapiens) (UniProt P42685); details: at 1 µM
[10] = target: Tyrosine-protein kinase FRK (Homo sapiens) (UniProt P42685); details: at 10 µM

Sequence of Tyrosine-protein kinase FRK (Homo sapiens) (P42685 whole entry): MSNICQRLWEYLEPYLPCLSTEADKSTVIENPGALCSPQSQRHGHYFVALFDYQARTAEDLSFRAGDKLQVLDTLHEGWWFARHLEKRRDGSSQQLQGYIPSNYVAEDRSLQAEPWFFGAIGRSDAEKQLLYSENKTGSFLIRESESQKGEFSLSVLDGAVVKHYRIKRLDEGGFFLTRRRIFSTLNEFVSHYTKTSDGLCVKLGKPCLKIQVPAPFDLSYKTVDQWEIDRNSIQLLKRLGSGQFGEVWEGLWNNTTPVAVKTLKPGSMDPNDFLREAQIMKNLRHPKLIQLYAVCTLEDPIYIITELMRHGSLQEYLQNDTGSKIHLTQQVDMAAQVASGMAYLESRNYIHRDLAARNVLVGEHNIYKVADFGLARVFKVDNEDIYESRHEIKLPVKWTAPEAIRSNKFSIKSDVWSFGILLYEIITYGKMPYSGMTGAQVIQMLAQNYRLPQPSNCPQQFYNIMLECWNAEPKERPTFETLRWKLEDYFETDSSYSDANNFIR
Sequence of Serine/threonine-protein kinase N2 (Homo sapiens) (Q16513 whole entry, looked up): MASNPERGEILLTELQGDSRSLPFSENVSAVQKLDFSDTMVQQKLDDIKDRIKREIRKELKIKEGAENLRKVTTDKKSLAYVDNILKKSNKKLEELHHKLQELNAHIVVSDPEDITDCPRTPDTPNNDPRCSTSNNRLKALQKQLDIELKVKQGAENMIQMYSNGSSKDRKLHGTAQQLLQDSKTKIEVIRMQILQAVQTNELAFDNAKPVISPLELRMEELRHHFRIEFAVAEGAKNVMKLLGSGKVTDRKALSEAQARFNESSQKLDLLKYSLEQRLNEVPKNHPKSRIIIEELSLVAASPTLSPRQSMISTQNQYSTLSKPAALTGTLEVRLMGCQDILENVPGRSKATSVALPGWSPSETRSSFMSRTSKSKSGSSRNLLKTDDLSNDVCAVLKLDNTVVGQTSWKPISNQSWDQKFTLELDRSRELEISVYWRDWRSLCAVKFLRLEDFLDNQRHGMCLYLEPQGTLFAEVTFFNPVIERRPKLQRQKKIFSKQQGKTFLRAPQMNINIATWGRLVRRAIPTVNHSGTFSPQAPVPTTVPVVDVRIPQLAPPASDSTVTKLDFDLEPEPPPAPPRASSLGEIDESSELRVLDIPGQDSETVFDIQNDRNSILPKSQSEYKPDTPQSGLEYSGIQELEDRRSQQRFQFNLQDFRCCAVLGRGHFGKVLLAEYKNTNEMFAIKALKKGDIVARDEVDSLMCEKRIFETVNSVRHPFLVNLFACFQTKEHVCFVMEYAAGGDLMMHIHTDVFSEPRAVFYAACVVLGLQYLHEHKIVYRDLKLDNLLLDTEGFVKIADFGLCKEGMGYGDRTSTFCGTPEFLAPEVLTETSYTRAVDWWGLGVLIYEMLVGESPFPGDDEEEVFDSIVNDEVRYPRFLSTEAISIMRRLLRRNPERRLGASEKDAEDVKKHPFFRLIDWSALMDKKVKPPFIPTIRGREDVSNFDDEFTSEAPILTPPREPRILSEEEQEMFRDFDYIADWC

SMILES | residual activity [1] [%] | residual activity [2] [%] | residual activity [3] [%] | residual activity [4] [%] | residual activity [5] [%] | residual activity [6] [%] | residual activity [7] [%] | residual activity [8] [%] | residual activity [9] [%] | residual activity [10] [%]
O=[N+]([O-])c1ccc(-c2nc(-c3ccc(F)cc3)c(-c3ccncc3)[nH]2)cc1 | 98 | 103 | 105 | 92 | 112 | 107 | 119 | 93 | 57 | 60
Ic1cccc(CSc2nnc(-c3ccncc3)o2)c1 | 105 | 96 | 88 | 49 | 105 | 117 | 83 | 70 | 77 | 78
O=C1NC(=O)/C(=C\c2ccc3nccnc3c2)S1 | 125 | 97 | 80 | 62 | 96 | 93 | 103 | 94 | 110 | 93
CO[C@H]1[C@@H](OC)C[C@H](C)[C@@H](OC)C2=CC(=O)C=C(NC(=O)/C(C)=C/C=C/[C@H](OC)[C@@H](OC(N)=O)/C(C)=C/[C@@H]1C)C2=O | 102 | 105 | 85 | 81 | 107 | 95 | 111 | 96 | 114 | 93
Oc1ccc(-c2nc(-c3ccc(F)cc3)c(-c3ccncc3)[nH]2)cc1 | 108 | 66 | 108 | 78 | 110 | 80 | 107 | 47 | 65 | 12
CO[C@@H]1[C@H](N(C)C(=O)c2ccccc2)C[C@H]2O[C@]1(C)n1c3ccccc3c3c4c(c5c6ccccc6n2c5c31)C(=O)NC4 | 8 | 4 | 4 | 3 | 102 | 57 | 2 | 1 | 33 | 23
Cn1nc2c3c(cccc31)C(=O)c1ccccc1-2 | 86 | 95 | 100 | 6 | 76 | 44 | 95 | 77 | 87 | 64
CC(C)n1cnc2/c(=N/c3cccc(Cl)c3)nc(NCCO)[nH]c21 | 92 | 106 | 94 | 72 | 105 | 88 | 86 | 62 | 75 | 29
Cn1cc(/C=C2\C(=O)Nc3ccc(S(N)(=O)=O)cc32)c2ccccc21 | 103 | 101 | 77 | 54 | 62 | 54 | 58 | 23 | 74 | 35
CN(C)c1ccc(/C=C2\C(=O)Nc3ccccc32)cc1 | 121 | 115 | 65 | 84 | 113 | 65 | 113 | 120 | 97 | 76
COc1cc2ncnc(Nc3ccc(O)c(Br)c3)c2cc1OC | 94 | 76 | 70 | 47 | 77 | 70 | 87 | 61 | 35 | 5
O=c1cc(-c2cccc3c2Sc2ccccc2S3)oc(N2CCOCC2)c1 | 102 | 105 | 81 | 80 | 99 | 40 | 112 | 97 | 94 | 92
CC(C)n1cnc2c(NCc3ccccc3)nc(NCCCO)nc21 | 89 | 101 | 95 | 83 | 115 | 115 | 110 | 99 | 88 | 80
Cc1nc2cc3nc(-c4cccs4)cnc3cc2n1C | 117 | 96 | 99 | 103 | 81 | 56 | 97 | 100 | 99 | 76
Cc1ccc(S(=O)(=O)/C=C/C#N)cc1 | 85 | 99 | 107 | 92 | 110 | 111 | 90 | 87 | 70 | 82
CNc1cc2c(Nc3cccc(Br)c3)ncnc2cn1 | 112 | 108 | 75 | 62 | 89 | 94 | 84 | 93 | 92 | 37

SMILES | residual activity [1] [%] | residual activity [2] [%] | residual activity [3] [%] | residual activity [4] [%] | residual activity [5] [%] | residual activity [6] [%] | residual activity [7] [%] | residual activity [8] [%] | residual activity [9] [%] | residual activity [10] [%]
COc1cccc(-c2cc(=O)c3ccccc3o2)c1N | 95 | 89 | 114 | 102 | 125 | 108 | 94 | 90 | 93 | 86
Cc1cncc2cccc(S(=O)(=O)N3CCCN(C(=O)CN)C[C@H]3C)c12 | 93 | 44 | 74 | 19 | 82 | 98 | 22 | 7 | 87 | 70
O=C1Nc2cc(Br)ccc2/C1=C1/Nc2ccccc2/C1=N\O | 90 | 109 | 78 | 61 | 76 | 90 | 75 | 92 | 2 | 0
CCC(=O)Nc1ccc2ncnc(Nc3cccc(Br)c3)c2c1 | 108 | 96 | 89 | 81 | 74 | 74 | 90 | 99 | 94 | 59
O=C1NC(=O)c2cc(Nc3ccc(F)cc3)c(Nc3ccc(F)cc3)cc21 | 98 | 97 | 92 | 73 | 74 | 39 | 90 | 84 | 83 | 41
COc1ccc(CNc2nc(N(CCO)CCO)nc3c2ncn3C(C)C)cc1 | 93 | 101 | 109 | 101 | 100 | 102 | 104 | 77 | 95 | 87
O=C1c2ccccc2-[n+]2ccc3c([nH]c4ccccc43)c21 | 94 | 116 | 83 | 75 | 119 | 124 | 86 | 92 | 95 | 92
COc1cc2ncnc(N3CCN(C(=O)Nc4ccc(Oc5ccccc5)cc4)CC3)c2cc1OC | 99 | 110 | 68 | 72 | 78 | 79 | 88 | 112 | 96 | 127
COc1ccc(OC)c2c(=S)c3ccccc3[nH]c12 | 93 | 109 | 94 | 76 | 96 | 90 | 99 | 88 | 95 | 99
c1ccc(-c2n[nH]c3c2oc2ccccc23)cc1 | 99 | 100 | 75 | 93 | 97 | 58 | – | – | – | –
Nc1ccc2ncnc(NCCc3ccc(Oc4ccccc4)cc3)c2c1 | 108 | 109 | 86 | 75 | 89 | 90 | 98 | 78 | 93 | 109
Cc1ccc(NC2=CC(=O)c3sc(C)nc3C2=O)cc1 | 91 | 95 | 105 | 88 | 110 | 114 | 93 | 89 | 87 | 90
Cc1cc2ncc(-c3ccccc3)nc2cc1C | 110 | 130 | 83 | 94 | 101 | 73 | 102 | 107 | 105 | 88
N#C/C(=C(\N)Sc1ccc(N)cc1)c1ccccc1C(F)(F)F | 97 | 95 | 100 | 33 | 91 | 90 | 68 | 48 | 94 | 95
C[C@@H](N)[C@H]1CC[C@H](C(=O)Nc2ccncc2)CC1 | 77 | 31 | 73 | 30 | 112 | 102 | 16 | 4 | 98 | 97
CCOc1cc2ncnc(Nc3cccc(Br)c3)c2cc1OCC | 108 | 91 | 95 | 66 | 79 | 82 | 93 | 79 | 40 | 5
